Measured values reported in PubChem BioAssay (NCI).
Several values for one entry are separate records, joined by “and”; a condition that tells them apart may be missing. Equal values may be shown once. Compounds without any hit were thinned out: in the full panel of roughly 83,000, 20% have a hit.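 Single-concentration screen, 48 h exposure, 96-well plates. Endpoint: percent growth. Below 10 = active.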 Activity calls are given as the source filed them.

What was measured:
Assay in all cases: NCI-60 one-dose screen, 48 h (100 = growth as untreated, 0 = no growth, -100 = all killed)
Details in all cases: 10 µM unless noted
NCI-H23 lung = tested on: NCI-H23 lung
NCI-H226 lung = tested on: NCI-H226 lung
NCI-H322M lung = tested on: NCI-H322M lung
HOP-62 NSCLC = tested on: HOP-62 NSCLC
NCI-H460 lung = tested on: NCI-H460 lung
HOP-92 NSCLC = tested on: HOP-92 NSCLC
NCI-H522 lung = tested on: NCI-H522 lung
A549/ATCC NSCLC = tested on: A549/ATCC NSCLC
786-0 renal = tested on: 786-0 renal
COLO 205 colon = tested on: COLO 205 colon

Measured: growth

COCCn1cc(-c2csc(-c3cn(C)c4ccc(F)cc34)n2)c2cccnc21
inactive: NCI-H23 lung 76.3% | NCI-H226 lung 83% | NCI-H322M lung 75.7% | HOP-62 NSCLC 93.2% | NCI-H460 lung 51.6% | HOP-92 NSCLC 64.7% | NCI-H522 lung 30.8% | A549/ATCC NSCLC 60.6% | 786-0 renal 62% | COLO 205 colon 61.6%

Cc1ccc(Nc2nc(-c3cc(O)c(C)c(C)c3O)cs2)cc1
inactive: NCI-H23 lung 90.4% | NCI-H226 lung 90.2% | NCI-H322M lung 102% | HOP-62 NSCLC 99.9% | NCI-H460 lung 104% | HOP-92 NSCLC 98.2% | NCI-H522 lung 65.8% | A549/ATCC NSCLC 88.1% | 786-0 renal 118% | COLO 205 colon 116%

N#C/C(=C\c1ccc(Br)cc1)n1nnc2c(F)cccc21
inactive: NCI-H23 lung 10.3% | NCI-H226 lung 25.5% | HOP-62 NSCLC 53.8% | HOP-92 NSCLC 19.2% | A549/ATCC NSCLC 14.8%
active: NCI-H322M lung 0.929% | NCI-H460 lung -33.7% | NCI-H522 lung -52.1% | 786-0 renal -13.5% | COLO 205 colon -15.9%

Cc1ccc(-c2nc(C#N)c(S(=O)(=O)N(C)C)o2)cc1
inactive: NCI-H23 lung 89.2% | NCI-H226 lung 103% | NCI-H322M lung 91.1% | HOP-62 NSCLC 96.7% | NCI-H460 lung 110% | HOP-92 NSCLC 103% | A549/ATCC NSCLC 102% | 786-0 renal 96.4% | COLO 205 colon 16.7%
active: NCI-H522 lung -0.0776%

CC(=O)c1c(C)nc2ccccc2c1/C=C/c1cccc(C)c1
inactive: NCI-H23 lung 61.6% | NCI-H226 lung 75.2% | NCI-H322M lung 96.9% | HOP-62 NSCLC 60.9% | NCI-H460 lung 33.8% | HOP-92 NSCLC 60.2% | NCI-H522 lung 41.5% | A549/ATCC NSCLC 43.6% | 786-0 renal 79.7% | COLO 205 colon 58.5%

O=C(CCl)N(O)c1ccc(/C=C/c2ccccc2)cc1
inactive: NCI-H23 lung 70.7% and 74.2% | NCI-H226 lung 56.9% | NCI-H322M lung 99.5% and 91.5% | HOP-62 NSCLC 96.5% | NCI-H460 lung 85.4% and 73% | HOP-92 NSCLC 81.8% | NCI-H522 lung 61.5% and 30.4% | A549/ATCC NSCLC 90.3% and 65% | 786-0 renal 84% and 78.3% | COLO 205 colon 92.9% and 83.1%

Cc1c(C(=O)OCCCCOC(=O)c2c(C)n(C)c3scc[n+]23)[n+]2ccsc2n1C
inactive: NCI-H23 lung 101% | NCI-H226 lung 91.1% | NCI-H322M lung 112% | HOP-62 NSCLC 109% | NCI-H460 lung 108% | HOP-92 NSCLC 88.9% | NCI-H522 lung 99.6% | A549/ATCC NSCLC 90.2% | 786-0 renal 112% | COLO 205 colon 119%

CCCCC(NC(=O)CN1C(=O)/C(=C/C(C)=C/c2ccccc2)SC1=S)C(=O)O (stereo not given)
inactive: NCI-H23 lung 94.8% | NCI-H226 lung 93.9% | NCI-H322M lung 103% | HOP-62 NSCLC 93% | NCI-H460 lung 102% | HOP-92 NSCLC 62.8% | NCI-H522 lung 93.8% | A549/ATCC NSCLC 98.5% | 786-0 renal 104% | COLO 205 colon 119%

Nc1[nH]nc(Nc2ccccc2)c1-c1nc2ccccc2s1
inactive: NCI-H23 lung 24.2% | NCI-H226 lung 57.3% | NCI-H322M lung 37.6% | HOP-62 NSCLC 28.6% | A549/ATCC NSCLC 20% | 786-0 renal 10.2% | COLO 205 colon 64.2%
active: NCI-H460 lung 5.94% | HOP-92 NSCLC -15.8% | NCI-H522 lung -44.6%

CCCCCCCC/C=C\CCCCCCCCOc1ccccc1CC(=O)NCC[N+]1(C)CCOCC1
inactive: NCI-H23 lung 69.5% | NCI-H226 lung 62.3% | NCI-H322M lung 93.7% | HOP-62 NSCLC 50.6% | NCI-H460 lung 39.4% | HOP-92 NSCLC 67.2% | NCI-H522 lung 51% | A549/ATCC NSCLC 74.4% | 786-0 renal 55.6% | COLO 205 colon 17.3%

COc1ccc(-c2cc(-c3cc(OC)c(OC)c(OC)c3)c(C#N)c(=O)n2CCCCC(=O)O)cc1
inactive: NCI-H23 lung 96.7% | NCI-H226 lung 104% | NCI-H322M lung 98.4% | HOP-62 NSCLC 96.8% | NCI-H460 lung 96% | HOP-92 NSCLC 93.6% | NCI-H522 lung 87.3% | A549/ATCC NSCLC 93.9% | 786-0 renal 97.5% | COLO 205 colon 115%

O=C(/C=C\c1ccc(Cl)c(Cl)c1)c1ccccc1
inactive: NCI-H23 lung 89.1% | NCI-H226 lung 88.2% and 92.3% | NCI-H322M lung 107% | HOP-62 NSCLC 100% and 91.4% | NCI-H460 lung 101% and 100% | HOP-92 NSCLC 70.7% | NCI-H522 lung 81% and 87.1% | A549/ATCC NSCLC 86.7% and 93.1% | 786-0 renal 84.9% and 104% | COLO 205 colon 99.9% and 121%

Cc1nc(Nc2ncc(C(=O)Nc3c(C)cccc3Cl)s2)cc(N2CCN(CCO)CC2)n1
active: NCI-H322M lung 0.803% | HOP-92 NSCLC -21.5% and -11.5% | NCI-H522 lung -1.57% | COLO 205 colon -1.08% and -9.83%
22.2% (inactive) and 9.13% (active): 786-0 renal
inactive: NCI-H23 lung 46.6% and 32.6% | NCI-H226 lung 31.9% and 45.6% | HOP-62 NSCLC 12% | NCI-H460 lung 74.3% and 42.7%
25.1% (inactive) and 6.75% (active): A549/ATCC NSCLC

CN(C)CCCn1c2nc(=O)[nH]c(=O)c-2nc2cc(Cl)c(Cl)cc21
active: NCI-H522 lung -23.7% | COLO 205 colon 4.28%
inactive: NCI-H23 lung 109% | NCI-H226 lung 105% | NCI-H322M lung 69.1% | HOP-62 NSCLC 117% | NCI-H460 lung 107% | HOP-92 NSCLC 88.3% | A549/ATCC NSCLC 99% | 786-0 renal 103%

COc1ccc(-c2csc(NC(=O)CN3CCN(CCO)CC3)n2)cc1NS(=O)(=O)c1cccc2c(N(C)C)cccc12
inactive: NCI-H23 lung 88.1% | NCI-H226 lung 92.5% | NCI-H322M lung 89.9% | HOP-62 NSCLC 79.9% | NCI-H460 lung 67.1% | HOP-92 NSCLC 50.7% | NCI-H522 lung 79% | A549/ATCC NSCLC 75.7% | 786-0 renal 57.7% | COLO 205 colon 62%

COc1cc(-c2nc3occn3c2-c2ccnc(NCCCNS(=O)(=O)c3ccc(O)cc3)n2)ccc1F
inactive: NCI-H23 lung 92.6% | NCI-H226 lung 96.8% | NCI-H322M lung 113% | HOP-62 NSCLC 95% | NCI-H460 lung 102% | HOP-92 NSCLC 86.7% | NCI-H522 lung 72.4% | A549/ATCC NSCLC 94.3% | 786-0 renal 122% | COLO 205 colon 45%

N#Cc1cc(-c2ccnc(Nc3ccc(NC(=O)CCl)cc3)n2)ccc1N1CCCC1
inactive: NCI-H322M lung 53.4% | HOP-92 NSCLC 28.4%
active: NCI-H23 lung -31.3% | NCI-H226 lung -12.4% | HOP-62 NSCLC -4.87% | NCI-H460 lung -35.9% | NCI-H522 lung -41.3% | A549/ATCC NSCLC -26.7% | 786-0 renal -14.6% | COLO 205 colon -59.6%

CC(=O)N1N=C(c2ccc(F)cc2)CC1c1sc(N(C)Cc2ccccc2)nc1Cl (stereo not given)
inactive: NCI-H23 lung 85.1% | NCI-H226 lung 102% | NCI-H322M lung 99.6% | HOP-62 NSCLC 91.7% | NCI-H460 lung 106% | HOP-92 NSCLC 85.9% | NCI-H522 lung 81.6% | A549/ATCC NSCLC 88.6% | 786-0 renal 84.9% | COLO 205 colon 98.7%

COc1ccc(-c2c[nH]c(C(=O)O)c2-c2cc(OC)c(OC)c(OC)c2)cc1
inactive: NCI-H23 lung 48.5% | NCI-H226 lung 88.9% | NCI-H322M lung 47.9% | HOP-62 NSCLC 37.3% | NCI-H460 lung 14.4% | HOP-92 NSCLC 32.2% | NCI-H522 lung 28.1% | A549/ATCC NSCLC 49.4% | 786-0 renal 31.3% | COLO 205 colon 14.7%

O=C(Cn1cc(CN2CCN(c3ccnc4cc(Cl)ccc34)CC2)nn1)Nc1cccc([N+](=O)[O-])c1
inactive: NCI-H23 lung 99.1% | NCI-H226 lung 86.3% | NCI-H322M lung 91.9% | HOP-62 NSCLC 71.9% | NCI-H460 lung 98% | HOP-92 NSCLC 71.4% | NCI-H522 lung 71.7% | A549/ATCC NSCLC 84.8% | 786-0 renal 88% | COLO 205 colon 101%

COC(=O)[C@H]1Cc2c([nH]c3ccccc23)[C@@H](c2cccs2)N1
inactive: NCI-H23 lung 104% | NCI-H226 lung 98.3% | NCI-H322M lung 100% | HOP-62 NSCLC 102% | NCI-H460 lung 105% | HOP-92 NSCLC 105% | NCI-H522 lung 78.9% | A549/ATCC NSCLC 103% | 786-0 renal 91.4% | COLO 205 colon 131%

NC(=O)c1c(NC(=O)/C=C/c2cccs2)sc2c1CCC(=O)C2
inactive: NCI-H23 lung 17.4% | NCI-H226 lung 68.5% | NCI-H322M lung 101% | HOP-62 NSCLC 87.3% | NCI-H460 lung 58% | HOP-92 NSCLC 42.4% | A549/ATCC NSCLC 74.9% | 786-0 renal 70.2% | COLO 205 colon 55.5%
active: NCI-H522 lung -4.08%

COc1cc2ncnc(Nc3ccc(F)c(Cl)c3)c2cc1OCC(=O)N1CCCCC1
inactive: NCI-H23 lung 91% | NCI-H226 lung 86.8% | NCI-H322M lung 29% | HOP-62 NSCLC 103% | NCI-H460 lung 95.5% | HOP-92 NSCLC 81.6% | NCI-H522 lung 33.1% | A549/ATCC NSCLC 67.8% | 786-0 renal 78.2% | COLO 205 colon 96%

CC(=O)c1c(C)nc(SCC(=O)Nc2ccc(Cl)cc2)n1-c1ccc(Cl)cc1
inactive: NCI-H23 lung 96.5% | NCI-H226 lung 96% | NCI-H322M lung 94.9% | HOP-62 NSCLC 99% | NCI-H460 lung 86.7% | HOP-92 NSCLC 110% | NCI-H522 lung 72.3% | A549/ATCC NSCLC 86.7% | 786-0 renal 102% | COLO 205 colon 109%
